Results as given in PubChem BioAssay (NCI).
Compounds without any hit were thinned out: in the full panel of roughly 83,000, 20% have a hit.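 Interpretation: 100, growth as untreated; towards 0, rising growth inhibition; 0, no net growth; 0 to -100, cell death. Compounds scoring below 10 were considered active.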 A number with no mark means an inactive call. Calls of active or inactive are those of the source.

Tested on: HCT-116 colon
Test: NCI-60 one-dose screen, 48 h (100 = growth as untreated, 0 = no growth, -100 = all killed)
Conditions: 10 µM unless noted

Compound	growth
Cc1ccccc1Nc1cc(O)c2c(=O)cc(-c3ccccc3)oc2c1	15.2%
CN(C)c1ccc(/C=C(\C#N)c2cc3ccccc3[nH]2)cc1	11.5%
CNC1=CC(=O)c2c(C(=O)OC)c(C)[n+]([O-])c(C)c2C1=O	16%
O=S(=O)(Oc1ccc(Br)cc1)c1ccc(Cl)cc1	98.6%
Cc1ccc(S(=O)(=O)Oc2ccc3sc4cccc(NCCN(C)C)c4c(=O)c3c2)cc1	-82.9% (active)
CCCCNc1nnc2n(Cc3ccccc3)c(=O)c3c4c(sc3n12)CCCC4	27.2%
N=C(N)c1ccc(-c2ccc(-c3ccccc3)s2)cc1	-55.1% (active)
CNC(=O)c1cc(Oc2ccc3c(c2)sc2nc(-c4ccc(OC)cc4)cn23)ccn1	16%
O=C(Nc1ncc(Cc2ccccc2)s1)c1ccc2c(c1)OCCCO2	23%
Cc1[nH]c(C2CC(c3ccc(C(F)(F)F)c(F)c3)=NN2c2ccccc2)c(C)c1C(=O)NCC(F)(F)F (stereo not given)	82.4%
COc1cc2c(cc1OCCCCN1CCN(C(=S)SCCC(C#N)(c3ccccc3)c3ccccc3)CC1)N=C[C@@H]1CCCN1C2=O	-62.1% (active)
COc1ccc(-c2nc(-c3cn(C)c4ncccc34)cs2)cc1	-75.3% [100 µM] (active)
COc1ccc(C(=O)Cn2c(C(=O)c3ccc(Cl)cc3)nc3ccccc32)cc1	26.9%
Cc1ccc(Cl)cc1NC(=O)c1sc2nc3c(cc2c1N)C(=O)CCC3	68%
Nn1c(=O)c(=O)[nH]c2c(cnn2-c2ccccc2)c1=O	108%
